The entries come from a sample that favours hits as a whole.
CD40 NFkB inh: CD40 pathway inhibition in BL2 cells. AID 1053188. 83,000 compounds, 0.94% hits. BL2 NF-kB luciferase reporter, CD40L-induced, 4 h. inhibition, % at 10 µM;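 active means mean inhibition of at least 50% with a set share of replicates also reaching that level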;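 further: 0% = neutral control wells and 100% = IKK inhibitor VII at 50 µM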
* hit, by the source's call; [ ] = remark or other dose.

SMILES	CD40 NFkB inh
O=C(CCCc1ccccc1)NCCC1=CCCCC1	-60
Cc1nc(-c2ccc(F)cc2)c(CC(=O)N(C)CC(=O)Nc2ccc(Br)cc2C)s1	92*
O=[N+]([O-])c1ccc2c(c1)c(-c1ccccc1)nc1nncn12	1
O=C1CCCn2cc(nn2)COCCN1	2[25 µM]
Cc1cc(OCC(=O)OCC(=O)NCc2ccco2)ccc1Cl	31*
COC(=O)C[C@@H]1C[C@@H]2c3cc(NC(=O)c4ccc5c(c4)OCO5)ccc3O[C@@H]2[C@@H](CO)O1	-11[25 µM]
CC(=O)N(C(C)=O)c1ncnc2c1c(-c1ccc(Cl)cc1)nn2C(C)(C)C	55*
O=C(COC(=O)Cc1ccc(F)cc1)NC1CCCCCC1	14
C[C@H]1CN([C@@H](C)CO)C(=O)c2cccc(NS(=O)(=O)c3ccc(Cl)cc3)c2O[C@@H]1CN(C)Cc1ccc(C(=O)Nc2ccccc2N)cc1	-55[25 µM]
C[C@@H]1CN([C@@H](C)CO)C(=O)c2c(c3ccccc3n2C)-c2ccccc2CO[C@H]1CN(C)C(=O)c1cc(Cl)cc(Cl)c1	29[25 µM]
C[C@@H]1CN([C@H](C)CO)C(=O)Cc2cc(NS(=O)(=O)c3ccc(F)cc3)ccc2O[C@@H]1CN(C)Cc1ccncc1	3[25 µM]
NC1=C(Br)C(=O)c2ncccc2C1=O	70*
O=C(C[C@@H]1C[C@H]2c3cc(NC(=O)NC4CCCC4)ccc3O[C@H]2[C@@H](CO)O1)NCc1ccccn1	-3
COCC#Cc1ccc([C@H]2[C@@H](CO)N3C(=O)CN(C(=O)C4CCCC4)C[C@H]23)cc1	-4
CS(=O)(=O)N1C2CN(CC(F)(F)F)CC1C2c1ccc(Br)cc1 (stereo not drawn)	-7
COCC(=O)NC[C@@H]1N[C@@H](CO)[C@H]1c1ccc(-c2ccccc2F)cc1	-4[25 µM]
O=C(NCCN1CCOCC1)c1cccc(S(=O)(=O)N2CCCC2)c1	2
Cc1ccc(-c2cnc3c(c2)C(=O)N([C@@H](C)CO)C[C@H](C)[C@H](CN(C)C(=O)CN(C)C)O3)cc1	-14[25 µM]
CC(=O)Nc1ccc2c(c1)C(=O)N(C)C[C@H](C)[C@@H](CN(C)S(C)(=O)=O)O2	6
O=C(CCCCC(=O)OC1CCCCC1)OC1CCCCC1	-10
COc1ccc([C@H]2CC=CC[C@@H](C)Oc3ccccc3C(=O)N(C)[C@H](Cc3ccccc3)C(=O)N2)c(OC)c1 (mixture of isomers)	28[25 µM]
Fc1ccc(-c2nnc(NC3=NCCCCC3)o2)cc1	74*
CS(=O)(=O)c1ccc(C(=O)OCC(=O)NC(=O)C2CCCCC2)cc1[N+](=O)[O-]	85*
Cc1ccc(C(=O)CCC(=O)Nc2ccc(C)cn2)cc1	9
CC(C)NC(=O)Nc1ccc2c(c1)CC(=O)N(C)C[C@H](C)[C@@H](CN(C)C)O2	3
SMILES	CD40 NFkB inh
CN(C)c1ccc(C(=O)c2ccccc2C(=O)O)cc1[N+](=O)[O-]	11
c1ccc(-c2noc(C3CCC3)n2)nc1	2
CCCCC[C@H](O)/C=C/[C@@H]1[C@@H](C/C=C\CCCC(=O)O)[C@@H](O)C[C@H]1O	-3
O=C(C#Cc1ccccc1)c1ccccc1	89*
CSc1nc2ccccc2s1	2
O=C(Nc1ncccc1O)c1cc2ccccc2o1	-9
O=C1C[C@@H](c2ccccc2)C(=O)N[C@H](c2ccc3c(c2)OCO3)C/C=C\C[C@@H](c2ccc(F)cc2)N1	2[25 µM]
CNC[C@H]1Oc2ccc(N(C)C)cc2C(=O)N(C)C[C@H]1C	2
CC(=O)Nc1ccc2c(c1)Cc1ccc(Cl)cc1-2	-51
O=C(C[C@H]1CC[C@H]2[C@@H](COC[C@H](O)CN2C(=O)Nc2cccc(F)c2)O1)NCCCN1CCOCC1	-39[25 µM]
N#C[C@@H]1[C@@H](c2ccc(C#CC3CCCC3)cc2)[C@H](CO)N1C(=O)Nc1ccc(F)cc1	21
CC(=O)Nc1ccc(C(=O)COC(=O)C2CC3CCCC(C2)C3=O)cc1 (stereo not drawn)	-5
COc1ccc(C#Cc2cccc(-c3nc(C(=O)Nc4ccc(-c5ccccc5)cc4)cc4c3[C@@H](CCO)N(S(=O)C(C)(C)C)C4)c2)cc1OC (stereo partly drawn)	-3[25 µM]
CCCc1c(C(=O)OCC)[nH]c2c1C(=O)CCC2	5
C[C@H](CO)N1C[C@H](C)[C@@H](CN(C)Cc2ccc(C(F)(F)F)cc2)Oc2ccc(NS(=O)(=O)c3ccc(Cl)cc3)cc2CC1=O	52*
Cc1noc(C)c1S(=O)(=O)Nc1ccc2c(c1)C(=O)N([C@H](C)CO)C[C@H](C)[C@H](CN(C)C(=O)Nc1cccc3ccccc13)OCCCC[C@@H](C)O2	-10[25 µM]
O=C(OCC(=O)N1CCN(c2ccccc2)CC1)c1ccccc1OC(F)F	-11
COc1ccc2c3c(n(C)c2c1)[C@H](CO)N(C(=O)Nc1ccc(F)cc1)CC31CCN(C(=O)c2ccc3c(c2)OCO3)CC1	65*[25 µM]
C/C=C/c1ccc([C@H]2[C@@H](CO)N(C(=O)C3CCC3)C23CN(C(=O)NC(C)C)C3)cc1	5[25 µM]
CO[C@@H]1CN(C)C(=O)c2ccc(NC(=O)Nc3ccccc3Cl)cc2OC[C@@H](C)N(C)C[C@H]1C	-2
CC1CCN(S(=O)(=O)c2ccc3c(c2)C(Cl)(Cl)C(=O)N3)CC1	53*
CCS(=O)(=O)N(C)[C@H]1c2cc(C#N)ccc2OC(C)(C)[C@@H]1O	2[25 µM]
CCCCCCCCNC(=O)C(Cc1ccc(OCc2ccncc2)cc1)NC(=O)C1CCC(CN)CC1 (stereo not drawn)	8[25 µM]
O=C(CC(=O)Nc1ccccn1)Nc1ccccn1	8
C(=NN=C1c2ccccc2-c2ccccc21)c1c[nH]c2ccccc12	-58
SMILES	CD40 NFkB inh
CC(C)c1cccc(NC(=O)C[C@H]2CC[C@H]3[C@@H](COc4ccc(NS(=O)(=O)c5ccccc5Cl)cc4C(=O)N3C)O2)c1	24[25 µM]
CCCN(CCC)CC1CCCCN1CCNC(=O)N1c2ccccc2C(=O)Nc2cccnc21 (stereo not drawn)	-15[25 µM]
C[C@H](NC(=O)C[C@H]1C[C@@H]2c3cc(NC(=O)Nc4ccc(C(F)(F)F)cc4)ccc3O[C@@H]2[C@H](CO)O1)c1ccccc1	7[25 µM]
COc1ccc2sc(N(CCCN(C)C)C(=O)c3ccc(C(=O)c4ccccc4)cc3)nc2c1	9
COc1cccc(NC(=O)N2[C@@H]3CNC[C@H]2C3c2ccc(-c3ccccc3)cc2)c1 (stereo partly drawn)	-19
O=C(NC[C@@H]1[C@@H](c2ccccc2)[C@H](CO)N1Cc1cccnc1)c1ccccn1	0[25 µM]
C[C@@H]1CN([C@@H](C)CO)C(=O)c2c(c3ccccc3n2C)-c2ccccc2CO[C@H]1CN(C)Cc1ccccc1	49*
C[C@H](C(=O)N(C)C[C@@H]1OCc2ccccc2-c2ccccc2C(=O)N([C@H](C)CO)C[C@H]1C)c1ccccc1	-1
Cc1ccc(CONC(=O)c2ccc([N+](=O)[O-])cc2)cc1	-21
CCOC(=O)N(C)C[C@H]1OCc2ccccc2-c2c(n(C)c3ccccc23)C(=O)N([C@@H](C)CO)C[C@@H]1C	-4
Cc1c(C(=O)OCC(=O)NC(=O)NC2CCCCC2)cccc1[N+](=O)[O-]	0

Source: PubChem BioAssay (Broad Institute)
